Assay outcomes as filed in PubChem BioAssay.
KinaseGlo FLuc = counter-screen: inhibitors of Kinase-Glo firefly luciferase | Q27757 | 0.28% of 200,000 active | AID 1379 | Potency, µM (highest dose often 38.3 µM), most hits filed as inhibitors | Kinase-Glo luciferase, ATP luminescence, 8 min; further: nearly all actives have a fitted effect of over 60% in size
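Inhibition of Kinase-Glo luciferase light generation was assessed at 10 uM ATP in pH 7.2 imidazole buffer, with luminescence measured after eight minutes at ambient temperature.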
NPC1 prom act = activators of NPC1 promoter; Huh7 NPC1 promoter luciferase reporter, 24 h; Potency, µM (titrated, usually from 9.22 µM), most hits filed as activators; 2.4% of 320,000 active; AID 485313; further: nearly all actives have a fitted effect of over 60% in size
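Huh7 reporter cells (NPC1 promoter driving luciferase) are dosed with compound for 24 h at 37 °C, 5% CO2; luciferase detection reagent is then added and luminescence measured after 10 min at ambient temperature.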
Rab9 promoter act = activates the Rab9 promoter; Huh7 Rab9 promoter-luciferase reporter, luminescence, 24 h; Potency, µM (highest dose often 9.22 µM), actives largely listed as activators; 2.8% of 320,000 active; further: nearly all actives have a fitted effect of over 60% in size
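Quantitative HTS format; Huh7 Rab9-luciferase reporter cells (1500/well) receive compound 2 h post-plating, incubate 24 h at 37 °C, then get luciferase reagent for 10 min before luminescence reading.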
SMN2 splice up = enhancers of SMN2 splice variant expression; HEK293 SMN2-luciferase splicing reporter, luminescence, 30-36 h; Potency, µM (highest dose often 46.1 µM), most hits filed as activators; 2.8% of 210,000 active; AID 1458; further: nearly all actives have a fitted effect of over 55% in size
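HEK293 cells carry an SMN2 minigene-luciferase reporter in which exon 7 inclusion puts luciferase in frame. Cells were seeded at 2000 cells/well, attached for 10-12 hours, then exposed to compounds for 30-36 hours at 37C before ONE-Glo luminescence.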
FLuc counter = counter-screen for miR-21 project: firefly luciferase inhibitors or activators; P08659; purified FLuc, Km substrates, luminescence inhibition; Potency, µM (titrated, usually from 57.5 µM), usual class: inhibitors; 6.9% of 360,000 active; AID 588342; further: nearly all actives have a fitted effect of over 55% in size
Target sequence (P08659 whole entry, looked up): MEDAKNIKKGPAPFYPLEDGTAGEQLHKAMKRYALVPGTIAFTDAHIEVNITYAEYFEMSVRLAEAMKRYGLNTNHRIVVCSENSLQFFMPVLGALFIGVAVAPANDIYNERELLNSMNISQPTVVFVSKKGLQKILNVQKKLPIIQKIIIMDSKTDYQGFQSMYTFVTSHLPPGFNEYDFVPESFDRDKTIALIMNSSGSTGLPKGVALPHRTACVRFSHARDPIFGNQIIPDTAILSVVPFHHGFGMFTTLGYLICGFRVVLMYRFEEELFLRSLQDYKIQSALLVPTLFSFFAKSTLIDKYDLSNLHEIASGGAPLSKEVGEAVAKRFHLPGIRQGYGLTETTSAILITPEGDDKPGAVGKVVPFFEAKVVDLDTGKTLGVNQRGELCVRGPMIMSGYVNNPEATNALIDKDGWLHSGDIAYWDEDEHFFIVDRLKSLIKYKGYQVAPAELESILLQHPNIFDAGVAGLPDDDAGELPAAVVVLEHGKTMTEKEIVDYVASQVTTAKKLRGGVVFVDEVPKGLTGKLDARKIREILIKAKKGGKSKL
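Biochemical qHTS of compounds, final roughly 60 µM downward over six points, against 10 nM purified firefly luciferase using Km concentrations of substrates (10 uM D-luciferin, 10 uM ATP) in Tris acetate pH 7.5 buffer; luminescence output.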
Numbers stand for hits; i = inactive; ? = inconclusive; nt = no result given; [ ] = dose if it differs, or a comment. The list is not random: actives were taken first. Their share in the collection is about 7.3%. The call rests on the fitted dose curve; in most records, active means well fitted curve in the direction sought with a large enough effect; inconclusive means small, poorly fitted or top-dose-only effect, or another doubt; inactive means no such curve, though single readings can be large; an effect the other way counts as inactive or inconclusive.

SMILES	KinaseGlo FLuc	NPC1 prom act	Rab9 promoter act	SMN2 splice up	FLuc counter
CC(C)NC(=O)c1cc(-c2ccc3c(c2)OCO3)on1	nt	0.56µM	0.63µM	nt	3.8µM
O=c1cccccc1NN=C1CCCCC1	nt	i	i	nt	12µM
Cn1cc(Cl)c(C(=O)OCC(=O)Nc2nc(-c3ccc(Br)cc3)cs2)n1	i	i	i	16µM	?
O=C(Nc1ccc(CN2CCOCC2)cc1)c1ccc(-c2cccc(Cl)c2)o1	i	i	nt	i	17µM
Cc1cc(OC(=O)c2ccccc2Cl)cc(=O)n1C	i	i	i	i	15µM
O=c1cc(-c2ccc(O)cc2)oc2cc(O)cc(O)c12	i	?	i	22µM	nt
CCN(CC)c1ccc(CNc2ccc3c(c2)ncn3C(C)(C)C)cc1	nt	i	i	nt	?
Cc1ccc(Cn2c(/C=C/c3ccco3)nc3ccccc32)cc1	i	?	?	nt	10.7µM
Cc1cnc(NC(=O)CCN2C(=O)C3CCCCC3C2=O)s1 (stereo unspecified)	i	i	i	i	i
Cn1c(SCC(=O)Nc2cccc(C(=O)O)c2)nnc1-c1cc2cc(Br)ccc2o1	i	i	i	nt	2.7µM
CN(C)c1ccc(-c2nc(Nc3ccncc3)c3ccccc3n2)cc1	i	nt	nt	11µM	nt
CNc1ncc(C(=O)c2ccccc2)s1	i	?	?	i	?
O=S(=O)(Nc1ccc(F)c(Cl)c1)c1ccc(Br)s1	nt	nt	nt	i	?
COc1cc(/C(C)=N/Nc2ccc(C(=O)O)cc2)cc(OC)c1OC	i	?	?	15.8µM	?
O=C(c1ccco1)N1CCCC(Nc2ccc3c(c2)OCCO3)C1 (stereo unspecified)	nt	?	?	nt	24µM
COc1ccc2c(c1)CCC1C2=NN(/C(C)=C\C(C)=O)C1c1ccc(F)cc1 (stereo unspecified)	i	?	?	i	13µM
Clc1ccc(CNc2ccccn2)cc1	i	i	i	nt	?
Cc1nn(-c2nc3ccccc3s2)c(N)c1-c1ccccc1	i	2.51µM	2.24µM	7.08µM	1.9µM
CCc1ccccc1NC(=O)c1cnn2c(C(F)(F)F)cc(-c3ccc(OC)c(OC)c3)nc12	nt	nt	nt	i	i
Cc1ccc2scc(N3CCc4ccccc4C3)c(=O)c2c1	nt	nt	nt	nt	4.8µM
Cc1cc(C)nc(N/N=C/c2ccccc2Cl)n1	nt	i	?	nt	?
CCOc1ccc(OCC)c(NC(=O)c2cnc(SC)nc2-c2ccccc2)c1	nt	nt	nt	nt	i
Cc1cc(=O)n(CC(=O)NC(C)c2ccccc2)c2c1c(C)nn2-c1cccc(F)c1 (stereo unspecified)	nt	nt	nt	nt	i
Cn1cc(C(=O)NCCc2ccccc2)c(=O)c2cc(S(=O)(=O)N3CCCCCC3)ccc21	nt	nt	nt	i	i
C/C(=N\Nc1cccc([N+](=O)[O-])c1)c1cc(F)ccc1O	nt	?	i	nt	?
SMILES	KinaseGlo FLuc	NPC1 prom act	Rab9 promoter act	SMN2 splice up	FLuc counter
COc1ccccc1CCNS(=O)(=O)CCNC(=O)c1ccccc1	nt	i	i	nt	i
O=C(O)c1cccc(NC(=O)c2ccccc2NC(=O)c2ccco2)c1	nt	i	i	nt	?
CN=C1S/C(=C\c2ccc(O)c(Br)c2)C(=O)N1C	nt	i	i[1.84 µM]	nt	15.1µM
S=C([S-])NCCNC(=S)[S-].[Zn+2]	nt	nt	nt	i	nt
Clc1ccc(-c2cn3cc(Cl)ccc3n2)cc1	nt	3.5µM	0.79µM	nt	0.27µM
O=C(CSc1ccc(-c2nc3ccccc3[nH]2)cn1)Nc1ccc(S(=O)(=O)N2CCCC2)cc1	i	i	i	i	4.8µM
COc1cccc(C(=O)Nc2cnn(C(C)C)c2)c1	i	?	2.51µM	nt	?
O=C(NC(=S)Nc1cccc(O)c1)c1ccco1	nt	?	?	nt	11µM
O=C(O)C1CCC1C(=O)Nc1nc(-c2ccc(Cl)s2)cs1 (stereo unspecified)	nt	i	i	nt	?
CS(=O)(=O)NCc1ccc(C(=O)NCCOc2ccccc2)cc1	i	4µM	3.5µM	11µM	19µM
Nc1cccc(-c2cnc3ccccc3n2)c1	nt	2.5µM	?	nt	7.6µM
CC(C)(C)c1ccc(OC(=O)N2CCOCC2)cc1	nt	i	?	nt	15.1µM
COCC(=O)Nc1ccc(OCc2ccccc2)cc1	i	?	?	13µM	?
Nc1nonc1-c1nc2ccccc2[nH]1	i	i	i	?	i
O=C(CSc1ccccn1)Nc1ccc2c(c1)oc1ccccc12	i	i	i	18µM	13µM
CCCn1c(/C=C/c2ccco2)nc2ccccc21	i	i	i	14µM	12µM
c1ccc2sc(N3CN(CCN4CCOCC4)CN(c4nc5ccccc5s4)C3)nc2c1	i	i	i	i	i
COC(=O)c1cc(CSc2nc3ccccc3[nH]2)oc1C	i	?	?	i	7.57µM
Cc1cccn2cc(-c3ccccc3)nc12	i	1.6µM	1.8µM	11µM	3µM
CCOc1ccc2nc(NC(=O)C3=NNC(=O)CC3)sc2c1	i	i	?	?	?
CCc1ccc2oc(C(=O)NCc3ccc(S(N)(=O)=O)cc3)c(C)c2c1	i	i	i	i	i
CN(C)/C=C(\C#N)C(=O)N/N=C/c1ccc(Cl)cc1	i	2.2µM	?	i	17µM
O=C1c2ccccc2-c2nnc(-c3ccc(F)cc3)cc21	5.01µM	?	0.316µM	2.51µM	0.426µM
CC(=O)Nc1c(C)nn(-c2ccccc2)c1N1CCC(C(=O)NCc2ccc(Cl)cc2)CC1	nt	nt	nt	nt	i
COCCNC(=O)C1CCN(Cc2cc3ccccc3n2Cc2ccc(C)cc2)CC1	nt	nt	nt	nt	i
SMILES	KinaseGlo FLuc	NPC1 prom act	Rab9 promoter act	SMN2 splice up	FLuc counter
Cc1ccc(OCC(=O)Nc2ccc(F)cc2)cc1C	i	i	i	i	19µM
CC1CCN(S(=O)(=O)c2ccc3c(c2)c(=O)c(C(=O)NC(C)c2ccccc2)cn3C)CC1 (stereo unspecified)	nt	nt	nt	i	i
O=C(Nc1ccc(Nc2ccc3c(c2)C(=O)c2ccccc2C3=O)c2c1C(=O)c1ccccc1C2=O)c1ccccc1	i[7.66 µM]	nt	nt	i[9.22 µM]	nt
Cc1cc(NC(=O)c2ccc3c(c2)OCCO3)ccc1NC(=O)c1ccco1	11µM	?	?	11µM	0.76µM
CCc1ccc(NC(=O)Cn2nnc(C(=O)Nc3cc(C)ccc3OC)c2N)cc1	nt	nt	nt	nt	i
CN(CCCC1CCCC1)C(=O)CCc1nnc(-c2ccccc2)o1	i	?	2.5µM	13µM	12µM
CCN(CC(=O)Nc1c(F)cccc1F)C(=O)CNC(=O)c1ccco1	nt	i	i	nt	i
COC(=O)C(c1ccc(OC)c(OC)c1)C1c2ccccc2C=C(C)N1C(=O)OC (stereo unspecified)	i	nt	nt	i	nt
COc1ccc(C(=O)Nc2c(-c3ccccc3)nc3ccccn23)c(OC)c1	nt	i	i	nt	i
CCCC(=O)Nc1nnc(/C=C/c2ccc(OC)cc2)s1	nt	i	i	nt	?
CN(C)c1ccc(NC(=O)Nc2ccc3snnc3c2)cc1	i	?	?	i	7.57µM
CCN(c1cccc(C)c1)S(=O)(=O)c1nnc(NC(=O)c2ccccc2Cl)s1	nt	nt	nt	nt	13µM
Cc1ccnc(NC(=O)CNC(=O)c2ccco2)c1	nt	i	i	nt	i
